Compounds without any hit were thinned out: in the full panel of roughly 79,000, 15% have a hit. Active and inactive are the calls of the source. No stated cut-off is given here; in the data, active means growth inhibition above about 70%; inactive means the rest.
Columns and labels:
[1] = NCI Yeast Anticancer Drug Screen. Data for the rad52 strain (AID 147);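 further: 0% = growth of vehicle-treated control cultures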; conditions: S. cerevisiae rad52 mutant growth inhibition, active compounds read high
Outline: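 Inhibition of yeast growth, referenced to vehicle controls, was the measured output for a strain with defective DNA damage repair.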

[2] = NCI Yeast Anticancer Drug Screen. Data for the wt1 strain (AID 149);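 further: 0% = growth of vehicle-treated wt1 cultures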; conditions: S. cerevisiae wt1 strain (SPY 50644) growth inhibition, active compounds read high
Outline: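 The wt1 strain was treated with compounds, and growth was compared with vehicle-treated cultures to give inhibition.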

[3] = NCI Yeast Anticancer Drug Screen. Data for the rad50EPP+ strain (AID 151);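 further: 0% = growth of vehicle-treated control cultures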; conditions: S. cerevisiae rad50 mutant strain, active compounds read high
Outline: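 Genetically defined yeast (rad50EPP+, DNA damage repair alteration) is grown with compound, and inhibition of growth is expressed relative to vehicle-treated controls.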

[4] = NCI Yeast Anticancer Drug Screen. Data for the rad50 strain (AID 155);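 further: 0% = growth of vehicle-only cultures of the same strain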; conditions: S. cerevisiae rad50 strain growth inhibition, active compounds read high
Outline: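 Cells are treated with compound, grown, and their growth is then scored against vehicle-only cultures of the same repair-deficient yeast strain.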

[5] = NCI Yeast Anticancer Drug Screen. Data for the mec2-1 strain (AID 157); conditions: S. cerevisiae mec2-1 strain, active compounds read high
Outline: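 Each compound was tested on mec2-1 yeast, a strain altered in DNA damage repair or cell cycle control. Growth inhibition is reported relative to vehicle.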

[6] = NCI Yeast Anticancer Drug Screen. Data for the sgs1 mgt1 strain (AID 161);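 further: 0% = growth of cultures given vehicle only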; conditions: S. cerevisiae sgs1 mgt1 strain, active compounds read high
Outline: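 Mutant yeast exposed to compound; growth scored against vehicle-only wells.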

[7] = NCI Yeast Anticancer Drug Screen. Data for the cln2 rad14 strain (AID 165);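 further: 0% = growth equal to vehicle treated cultures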; conditions: S. cerevisiae cln2 rad14 strain, active compounds read high
Outline: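 Test compounds were added to cln2 rad14 yeast cultures; inhibition of growth was then determined by comparison with vehicle treatment.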

[8] = NCI Yeast Anticancer Drug Screen. Data for the bub3 strain (AID 167); conditions: S. cerevisiae bub3 mutant strain, active compounds read high
Outline: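 Part of a panel of yeast mutants defective in DNA damage repair or cell cycle regulation. Each strain is grown with compound, and inhibition is calculated relative to solvent-treated cultures.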

[9] = NCI Yeast Anticancer Drug Screen. Data for the wt2 strain (AID 169);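 further: 0% = growth of vehicle-treated yeast cultures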; conditions: S. cerevisiae wt2 strain growth inhibition, active compounds read high
Outline: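 The panel's yeast strains carry defined changes in DNA repair or cell cycle genes. Each strain is grown with compound, and growth loss is scored relative to vehicle.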

[10] = NCI Yeast Anticancer Drug Screen. Data for the mlh1 strain (AID 171);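 further: 0% = growth of vehicle-treated control cultures of the same strain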; conditions: S. cerevisiae mlh1 strain growth inhibition, active compounds read high
Outline: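 Inhibition values reflect reduced yeast growth in the presence of compound, referenced to vehicle controls, using a strain chosen for its alteration in DNA repair or cell cycle control.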

[11] = NCI Yeast Anticancer Drug Screen. Data for the sgs1 strain (AID 173);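 further: 0% = growth of vehicle-only control cultures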; conditions: S. cerevisiae sgs1 mutant, active compounds read high
Outline: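 Vehicle-treated cultures served as reference for growth inhibition of a yeast strain altered in DNA damage repair or cell cycle control after compound exposure.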

[12] = NCI Yeast Anticancer Drug Screen. Data for the mlh1 rad18 strain (AID 175); conditions: S. cerevisiae mlh1 rad18 strain growth inhibition, active compounds read high
Outline: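 Inhibition values reflect reduced growth of mutant yeast versus vehicle-treated controls following compound exposure; the mutations affect DNA damage repair.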

[13] = NCI Yeast Anticancer Drug Screen. Data for the rad18 strain (AID 177); conditions: S. cerevisiae rad18 mutant growth inhibition, active compounds read high
Outline: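 Steps: expose repair-mutant yeast to compound; measure growth; express as inhibition relative to vehicle control.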

[14] = at 5.0 µM (retest, dose inferred, filed as 0.5)
[15] = at 50.0 µM (retest, dose inferred, filed as 5.0)

Measured: growth inhibition

c1ccc2c(c1)ccc1c3ccncc3ccc21
active: [1]; at 3.7 µM 80% | [1]; at 11.0 µM 99% | [1]; at 33.0 µM 99% | [1]; at 100.0 µM 95% | [2]; at 33.0 µM 99% | [2]; at 100.0 µM 97% | [3]; at 3.7 µM 86% | [3]; at 11.0 µM 98% | [3]; at 33.0 µM 98% | [3]; at 100.0 µM 92% | [4]; at 3.7 µM 74% | [4]; [14] 90% | [4]; at 11.0 µM 98% | [4]; at 33.0 µM 99% | [4]; [15] 94% | [4]; at 50.0 µM 97.8% | [4]; at 100.0 µM 93% | [5]; at 11.0 µM 85% | [5]; at 33.0 µM 99% | [5]; [15] 95% | [5]; at 50.0 µM 98.2% | [5]; at 100.0 µM 98% | [6]; [15] 97% | [6]; at 50.0 µM 98% | [7]; [15] 96% | [7]; at 50.0 µM 96% | [8]; at 11.0 µM 93% | [8]; at 33.0 µM 99% | [8]; [15] 96% | [8]; at 50.0 µM 97.1% | [8]; at 100.0 µM 98% | [9]; at 11.0 µM 80% | [9]; at 33.0 µM 99% | [9]; at 100.0 µM 96% | [10]; at 11.0 µM 83% | [10]; at 33.0 µM 99% | [10]; at 100.0 µM 96% | [11]; at 11.0 µM 96% | [11]; at 33.0 µM 99% | [11]; at 100.0 µM 94% | [12]; [15] 94% | [12]; at 50.0 µM 97.5% | [13]; at 11.0 µM 96% | [13]; at 33.0 µM 99% | [13]; at 100.0 µM 94%
inactive: [1]; at 1.2 µM 15% | [2]; at 1.2 µM -6% | [2]; at 3.7 µM -3% | [2]; at 11.0 µM 47% | [3]; at 1.2 µM 35% | [4]; at 1.2 µM 12% | [5]; at 1.2 µM 3% | [5]; at 3.7 µM 4% | [5]; [14] -15% | [6]; [14] -15% | [7]; [14] -11% | [8]; at 1.2 µM 8% | [8]; at 3.7 µM 35% | [8]; [14] 16% | [9]; at 1.2 µM -3% | [9]; at 3.7 µM 0% | [10]; at 1.2 µM 4% | [10]; at 3.7 µM 2% | [11]; at 1.2 µM -3% | [11]; at 3.7 µM 12% | [12]; [14] -4% | [13]; at 1.2 µM -2% | [13]; at 3.7 µM 18%
